Screening results from PubChem.
LASV entry inh: blocks Lassa virus binding to or entry into cells. 300,000 compounds, 1.2% hits. Lassa virus pseudotype entry inhibition, cell reporter. Potency, µM (titrated, usually from 37.9 µM), actives largely listed as inhibitors; calls by dose curve; tested in HEK293 cells; note: nearly all actives have a fitted effect of over 50% in size
MARV entry inh: Marburg virus entry inhibition | Potency, µM (doses to about 37.8 µM), most hits filed as inhibitors | Marburg virus pseudotyped entry inhibition, cell reporter | 300,000 compounds, 1.8% hits | AID 540276; calls by dose curve; tested in HEK293 cells
HCMV antiviral: inhibitors of human cytomegalovirus | 410,000 compounds, 4.5% hits | activity change, negative = inhibition, % at 57.5 µM | HFF cells, HCMV-luciferase reporter, 72 h; hits give low values; in the data active = activity change below about -60%; inconclusive = no clear call, values can overlap the other calls; inactive = above about -39%
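Cell-based, HFFs, 1000 cells/well, 16 h 37C; cpds in DMSO + HCMV-luc, MOI 1 PFU/cell; 72 h 37C; OneGlo luminescence after 5 min RT; norm. to buffer vs Salinomycin 10uM.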
FMDV inh: antivirals against foot and mouth disease virus; FMDV antiviral cell-based qHTS; Potency, µM (series often up to 57.9 µM), most hits filed as inhibitors; 410,000 compounds, 1.2% hits; AID 1159524; calls by dose curve; tested in HEK293T cells; note: read-out not given here; nearly all actives have a fitted effect of over 45% in size
Vaccinia Venus: inhibitors of vaccinia virus (Venus reporter). Vaccinia virus Venus reporter expression, fluorescence. Potency, µM (highest dose often 36.5 µM), most hits filed as inhibitors. 330,000 compounds, 0.46% hits. AID 720580; calls by dose curve; tested in A549 cells; note: nearly all actives have a fitted effect of over 30% in size
VACV mCherry inh: inhibitors of vaccinia virus infection (mCherry reporter signal); Vaccinia virus mCherry reporter infection, fluorescence; AID 720579; 310,000 compounds, 0.63% hits; Potency, µM (top dose mostly 36.5 µM), hits mostly inhibitors; calls by dose curve; tested in A549 cells; note: nearly all actives have a fitted effect of over 35% in size
A number is an active result; . = inactive; ? = inconclusive; / = no result shown; ! = not confirmed by another sample; [ ] = another dose, or the depositor's remark. Hits are enriched below; roughly 6.5% of the tested compounds scored in any of these assays.

SMILES	LASV entry inh	MARV entry inh	HCMV antiviral	FMDV inh	Vaccinia Venus	VACV mCherry inh
Cc1ccc(OCCCCN2CCC(C)CC2)c(Br)c1	?	15µM	-67	.	.	.
CCCCOc1ccc(NC(=O)CN2CCN(C(=O)OCC)CC2)cc1	3.5µM	.	.	.	.	.
CC1CN(CC(=O)N2CCN(Cc3nccn3C)CC2)Cc2cc(Cl)ccc2O1 (configuration not stated)	/	/	/	.	.	.
COc1ccc2[nH]c(C(O)C(O)c3nc4c(OC)c(OC)ccc4[nH]3)nc2c1OC (configuration not stated)	/	/	/	/	.	.
CCc1cccc(C)c1NC(=O)CCn1c(=O)c2cccn2c2ccccc21	?	/	?	.	.	.
CCOc1ccc(NC(=O)CC2C(=O)N(c3ccccc3)C(=O)N2Cc2ccc3c(c2)OCO3)cc1 (configuration not stated)	.	.	.	.	.	.
CCCCC[C@@H](C)N1C[C@H](COCc2ccccc2)Oc2cc(N3CC[C@@H](N(C)C)C3)ccc2S1(=O)=O	/	/	-101.7	.	.	.
CCCCCC(CC(=O)NO)C(=O)NC(C(=O)N1CCCC1CO)C(C)C (configuration not stated)	/	/	-69	.	.	.
CC(C)OCCCn1c(SCc2ccccc2Cl)nc2c(sc3ccccc32)c1=O	.	/	.	.	.	.
O=S(=O)(c1ccccc1F)N1CCN(CCc2ccccc2)CC1	.	?	-72	?	.	.
Cc1ccc(CNC(=O)CSc2c3c(nc4ccc(Cl)cc24)CCCC3)cc1	.	.	.	.	.	.
S=C(Nc1ccccc1)Nc1ccc(OCc2ccc(Cl)cc2Cl)cc1	?	?	-80.1	0.316µM	/	/
CCCCOc1ccc(-c2nc(-c3cccnc3)no2)cc1	.	?	.	.	.	/
CC(C)NC(=O)Nc1ccc(Br)cc1Cl	?	.	-61	.	.	.
Cc1sc2nc(CN3CCOCC3)[nH]c(=O)c2c1-c1ccccc1	.	?	.	.	.	.
Cc1[nH]c2ccccc2c1/C=C/c1c[nH]c2ccccc12	/	/	/	/	.	.
Cc1cccc(-c2nnc3n(CCc4ccccc4)c(=O)c4ccccc4n23)c1	.	?	.	?	.	.
COc1cccc(C2(CC(=O)N3CCN(c4ccccc4O)CC3)CC(=O)N(C3CCCC3)C2=O)c1 (configuration not stated)	/	/	/	.	.	.
CN(Cc1nc(Cc2ccccc2F)no1)Cc1cccc2ncccc12	?	.	-85	16µM	.	.
Cc1cc(C(=O)COC(=O)c2ccc3c(c2)NC(=O)CS3)c(C)n1CC1CCCO1 (configuration not stated)	.	?	.	28µM	.	.
COc1ccc(NC(=O)CSc2c3c(nc4ccccc24)CCCC3)c(OC)c1	?	?	.	35.5µM	.	.
COc1cc(Nc2cc3c(cn2)nc(Cc2ccccc2)n3C)cc(OC)c1OC	/	/	.	/	/	/
COc1ccc(F)c(CN2CCCC(CO)(Cc3cccc(Cl)c3)C2)c1 (configuration not stated)	/	/	.	.	/	/
O=C(Nc1ccc2c(c1)OCCO2)c1ccc(Br)s1	5.62µM	7.94µM	.	?	.	.
COc1ccc([C@@H]2Sc3ccccc3N(CCN(C)C)C(=O)[C@@H]2OC(C)=O)cc1	2.3µM	?	.	.	.	.
SMILES	LASV entry inh	MARV entry inh	HCMV antiviral	FMDV inh	Vaccinia Venus	VACV mCherry inh
CC(=O)c1ccc(N2CCN(c3ncnc4c3nc3n4CCCC3)CC2)cc1	.	/	-86	18µM	?	.
Cc1sc2ncnc(Nc3ccc(N4CCOCC4)cc3)c2c1-c1ccccc1	/	.	?	.	?	.
CCCN(CCC)C(=O)C1CCCN(c2ncnc3onc(-c4ccc(F)cc4)c23)C1 (configuration not stated)	.	/	.	?	.	.
CCCCC1(Cc2cccc([N+](=O)[O-])c2)C(=O)N(c2ccccc2)N(c2ccccc2)C1=O	?	16µM	-64	?	.	.
COc1ccc(Nc2cc(Nc3cc(OC)c(OC)c(OC)c3)ncn2)cc1	.	15.8µM	-89.9	?	.	.
COc1ccc(CN(CCC#N)CCC2(c3ccccc3)CC(C)N(C)CC2C)cc1OC (configuration not stated)	.	13µM	.	.	.[7.34 µM]	.[7.34 µM]
CCOC(=O)N=Nc1c(O)n(CC(=O)OC)c2ccccc12	.	.	.	.	.	.
O=C(NCCN1CCCCC1)c1cccc2c1C(=O)c1ccc(N3CCCC3)cc1S2(=O)=O	/	/	-65	.	.	.
Cc1cc2c(c(-c3nc4ccccc4s3)c1)OC(CNC(=O)CCc1cccnc1)C2 (configuration not stated)	/	/	/	.	.	.
COc1cc(NC(=O)COc2ccc(-n3ccnc3)cc2)cc(OC)c1	.	.	-87	?	.	.
COc1cccc(NC(=O)Nc2nc(SC)ns2)c1	.	?	?	.	.	?
O=C(NNC(=O)c1ccccc1OCc1ccccc1)c1ccccc1O	.	.	-88	.	?	7.1µM
CCOC(=O)/C=C/[C@@H](CC(C)C)NC(=O)C(F)(F)F	/	/	.	/	/	/
COc1ccc(N/C=C2\CCc3ccccc3C2=O)cc1	/	/	.	25.1µM	/	/
O=C(Nc1ccc(N2CCOCC2)cc1)c1ccncc1	.	.	.	.	.	/
O=c1[nH][nH]c(C(F)(F)F)c1C=Nc1ccccc1	.	.	.	.	/	/
CCc1c(C)nc2ncnn2c1N1CCC(C(=O)Nc2ccc(C)cc2)CC1	.	?	-86	.	.	.
COc1cc(/C=C/[N+](=O)[O-])ccc1OC(=O)c1cc2ccccc2oc1=O	.	.	-72	.	.	.
CCOc1cc(N)c(Cl)cc1C(=O)NCC1CN(Cc2ccc(F)cc2)CCO1 (configuration not stated)	/	/	-66!	.	.	.
CCC(C)N1C(=O)/C(=C\c2ccc(N3CCCCCC3)cc2)C(=O)NC1=S (configuration not stated)	.	.	.	?	.	.
Cc1ccc(C2c3c(oc4ccccc4c3=O)C(=O)N2c2nnc(C)s2)cc1 (configuration not stated)	.	/	.	.	.	.
Cn1nc(C(C)(C)C)cc1C(=O)NCc1ccc2c(c1)OCO2	/	/	-83.1	?	/	/
Cc1ccc(-c2[nH]ncc2/C=N/n2c(COc3ccccc3C)nc3ccccc3c2=O)cc1	?	11µM	-89	.	11µM	?
Cc1nc(-c2coc3c(O)c(O)ccc3c2=O)cs1	/	/	/	.	/	/
COc1ccc(NC(C)=[N+](C)CCNS(=O)(=O)c2ccc(Cl)cc2)cc1Cl	/	/	.	.	/	/
COc1ccc(CCNC(=O)Cn2nc(C)c3c(C)n(-c4ccccc4)nc3c2=O)c(OC)c1	/	/	.	.	/	/
CCn1cc(C(=O)NCc2ccc(C)cc2)c(=O)c2cc(S(=O)(=O)N3CCCCCC3)ccc21	6.3µM	/	.	.	.	?
